From PubChem BioAssay AID1733 (National Center for Advancing Translational Sciences (NCATS), 2009) come the findings set out here.

Where “and” joins values, the source holds several entries; their conditions need not be identical. Equal entries are not always repeated. Records with an inconclusive call do not appear. Values without a mark were called inactive. Calls of active or inactive are those of the source. Calls come from the whole dose curve; as a rule, active = well fitted inhibition curve with a large enough effect; inconclusive = small, poorly fitted or top-dose-only effect; inactive = flat fitted curve, though single readings scatter.

Chain of Luciferin 4-monooxygenase (Photinus pyralis) (P08659 whole entry, looked up, canonical isoform): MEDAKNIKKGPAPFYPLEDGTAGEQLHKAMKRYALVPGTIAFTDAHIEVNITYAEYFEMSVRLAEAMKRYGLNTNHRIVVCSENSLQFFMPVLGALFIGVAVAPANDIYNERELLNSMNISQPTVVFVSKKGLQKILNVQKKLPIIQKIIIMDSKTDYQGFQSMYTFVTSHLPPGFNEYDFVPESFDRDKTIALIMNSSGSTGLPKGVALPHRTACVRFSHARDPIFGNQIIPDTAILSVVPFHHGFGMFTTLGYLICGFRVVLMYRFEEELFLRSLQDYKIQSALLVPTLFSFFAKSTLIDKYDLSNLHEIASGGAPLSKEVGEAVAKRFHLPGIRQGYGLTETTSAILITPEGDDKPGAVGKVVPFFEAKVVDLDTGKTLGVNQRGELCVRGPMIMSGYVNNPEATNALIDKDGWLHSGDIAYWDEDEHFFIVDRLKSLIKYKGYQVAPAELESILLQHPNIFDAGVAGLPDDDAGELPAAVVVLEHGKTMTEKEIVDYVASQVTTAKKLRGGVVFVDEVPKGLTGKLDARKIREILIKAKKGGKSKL

In the assay the target is Luciferin 4-monooxygenase (Photinus pyralis) (UniProt P08659). Kind of assay: Counterscreen Assay for Enhancers of SMN2 Splice Variant Expression: Interaction with Luciferase Reporter. The conditions noted are these: purified firefly luciferase, luminescence, 5 min; series mostly up to 40.3 µM. The source says:
NIH Chemical Genomics Center [NCGC] NIH Molecular Libraries Probe Production centers Network [MLPCN] MLPCN Grant: R03 MH084179-01 Assay Submitter (PI): Elliot Androphy NCGC Assay Overview: Spinal muscular atrophy (SMA) is caused by insufficient levels of the survival motor neuron protein SMN. The SMN locus on chromosome 5q13 contains two inverted copies of SMN called SMN1 and SMN2 which are 99% identical at the amino acid level. SMN1 is a fully functional protein and SMN2 skips exon 7 90% of the time. Skipping of exon 7 produces non-functional protein product. 10% of the SMN2 protein includes exon 7 and is fully functional. In the SMA disease state, mutations in the SMN1 locus are the cause of the disease state. Because only 10% of SMN2 is of the fully functional form, it is not sufficient to overcome the deficiency produced by the loss of the SMN1 product. A therapy that either increases the amount of SMN2 product made increases the inclusion of exon 7 has been proposed for the treatment of SMA. We have designed an assay to identify small molecules that can increase the amount of functional SMN2 product by appending a luciferase reporter gene after the native SMN2 gene, such that inclusion of exon 7 in the expressed product places the luciferase sequence in frame, thus generating functional luciferase enzyme. One potential source of false positives in the primary screening assay is stabilization of the reporter luciferase via direct binding. This assay attempts to identify such compounds by screening directly for luciferase activity in the absence of the cellular system.
NCGC Assay Protocol Summary: The primary screen utilizes a luciferase reporter gene assay, combining the promoter and splicing based cassettes in tandem with the major portion of the native SMN1 cDNA, and then transfected into HEK293 cells. Compounds that modulate luciferase signal presumably modulate expression of […]. In this assay, we utilize purified firefly luciferase in lieu of a cellular reporter to identify compounds interacting directly with luciferase in the primary screen. Sequence, Parameter, Value, Description (1) Reagent, 2.5 uL, Enzyme in buffer (note A) (2) Compound, 23 nL, From stock solutions (3) Time, 5 minutes, Room temp (4) Reagent#2.5 ul, Luciferase detection reagent (note B) (5) Detector, 1 sec integrate, Luminescent read on Viewlux (note C) Sigma enzyme (1 mg) considered to be MW 61,000 diluted in 357 ul assay buffer to 50 uM stock. A - Enzyme and buffer consists of 50 mM Tris-acetate pH 7.6, 10 mM Mg acetate 0.05% BSA, 0.01% Tween and 5 nM firefly luciferase B - Detection reagent = britelite plus diluted 1:10 in PBS C - Viewlux settings were 1 second integration medium sensitivity Keywords: Spinal muscular atrophy, SMA, SMN2, high throughput screening, MLSMR, MLPCN, NIH Roadmap, qHTS and NCGC
(A counterscreen serves to expose hits that act by an unwanted route or on another target.)
As for `O=S(=O)(NC1CCCc2ccccc21)c1cnc[nH]1` (stereo not given), the activity change, negative = inhibition is 3.43% [at 48.7 pM].

Consider `CCC(=O)n1nc(NCc2ccccc2OC)nc1NCc1ccccc1OC`, for which the activity change, negative = inhibition was -6.75% [at 48.7 pM].

Take `O=C(Cc1c(F)cccc1Cl)N1CCN(C(=O)c2ccco2)CC1`: the activity change, negative = inhibition was -0.165% [at 48.7 pM].

Consider `COCCCN1C(=O)C(=O)/C(=C(/O)c2ccc3c(c2)CC(C)O3)C1c1cccnc1` (stereo not given), for which the activity change, negative = inhibition was 4.07% [at 48.7 pM].

Consider `COC(=O)C1=C(C)NC(=O)/C1=C\c1cc(C)n(-c2ccccc2F)c1C`, for which the activity change, negative = inhibition is 8.15% [at 48.7 pM].

Consider `O=[N+]([O-])c1ccc(-c2nnc(-c3ccccc3)c(NCCCO)n2)cc1`, for which the Potency is 11.2 µM (active).

As to `COc1ccc(CNC(=O)c2ccc(C(C)C)cc2)cc1`, the activity change, negative = inhibition is 39.8% [at 48.7 pM].

With `Cc1nnc(-c2ccccc2)[nH]c1=O`, the Potency entry is “inactive”.

Take `OC[C@H]1O[C@@H](n2cnc3c(Nc4ccccc4)ncnc32)[C@H](O)[C@H]1O`: the Potency entry is “inactive”.

`O=C(NCc1cccs1)C(=O)NCC1OCCCN1S(=O)(=O)c1ccccc1` (stereo not given): the activity change, negative = inhibition is 14.3% [at 48.7 pM].

Regarding `COC(=O)C1=C(CN2CCc3ccccc32)NC(=O)NC1c1cc(C)ccc1C` (stereo not given), the activity change, negative = inhibition was 18.7% [at 48.7 pM].

As to `O=C(Nc1nc(-c2ccc3ccccc3c2)cs1)C1CCN(S(=O)(=O)c2cccs2)CC1`, the Potency result was “inactive”.

For the compound `NC(=O)C1(N2CCCCC2)CCN(c2nc(-c3ccccc3)cs2)CC1`, the Potency result was “inactive”.

For `CC(/C=C/C(=O)NO)=C\[C@@H](C)C(=O)c1ccc(N(C)C)cc1`, the Potency result is “inactive”.

On to `Fc1ccc(Oc2nc(-c3ccccc3)nnc2C(F)(F)F)cc1`, for which the Potency was 11.2 µM (active).

As to `N#C/C(=C\Nc1ccccc1SC(F)(F)F)c1nc(-c2ccc(Cl)cc2)cs1`, the activity change, negative = inhibition is 19.5% [at 48.7 pM].

With `COc1cccc(NC(=O)CSc2nc3ccccc3nc2N2CCOCC2)c1`, the Potency result was “inactive”.

As to `O=C(Nc1ccc([N+](=O)[O-])cc1Cl)c1cc(Cl)ccc1O`, the Potency is 0.794 µM (active).

As to `Clc1ccc(-c2nnc(-c3ccccc3)nc2N2CCSCC2)cc1`, the Potency was 11.2 µM (active).

On to `CCOc1c(Cl)cc(C(=O)Nc2ccccc2C(=O)O)cc1Cl`, for which the Potency was 3.98 µM (active).

Take `FC(F)C(F)(F)C1=CC(c2cccs2)=NCCN1`: the activity change, negative = inhibition is -4.71% [at 48.7 pM].

For the compound `O=C1CCC(C(=O)Nc2cccc3ccccc23)N1` (stereo not given), the activity change, negative = inhibition was 7.8% [at 48.7 pM].

Turning to `OCCCNc1nc(-c2ccc(Cl)cc2)nnc1-c1ccccc1`, the Potency result is “inactive”.

For the compound `Clc1ccc(-c2nnc(-c3ccccc3)nc2-c2c[nH]c3ccccc23)cc1`, the Potency result is “inactive”.

Consider `CCOc1ccc2nc(N3CCC(C(=O)N4CCN(c5ccccn5)CC4)CC3)sc2c1`, for which the Potency result is “inactive”.

`CCCc1sc(N2CCCC(C(N)=O)C2)nc1-c1ccccc1` (stereo not given): the Potency result was “inactive”.

On to `FC(F)(F)c1cccc(Oc2nc(-c3ccccc3)nnc2C(F)(F)F)c1`, for which the Potency was 8.91 µM (active).

In the case of `OCCCNc1nc(-c2ccc(Br)cc2)nnc1-c1ccc(Cl)cc1`, the Potency entry was “inactive”.

In the case of `COc1nc(-c2ccc(Cl)cc2)nnc1C`, the Potency result is “inactive”.

`Nc1ccccc1-c1nnn(CC(=O)N2CCCc3ccccc32)n1`: the activity change, negative = inhibition is 2.12% [at 48.7 pM].

With `CCC1=Nc2ccccc2-c2nnc(SC)nc2O1`, the Potency entry is “inactive”.

Turning to `CCOC(=O)c1c(-c2cccc(C)c2)csc1NC(=O)c1c(-c2ccccc2)noc1C`, the activity change, negative = inhibition was -9.91% [at 48.7 pM].

On to `O=c1[nH]c(=O)n(C2CCCO2)cc1Br` (stereo not given), for which the Potency result was “inactive”.

As for `Cc1ccc(C(=O)Cn2c3c(sc2=N)CCCC3)cc1`, the Potency is 126 nM (active) and 100 nM (active).

Turning to `FC(F)(F)c1nnc(-c2ccccc2)nc1Oc1ccccc1`, the Potency is 11.2 µM (active).

For `NC(=O)C1(N2CCCCC2)CCN(c2nc(-c3ccc(Br)cc3)cs2)CC1`, the Potency entry is “inactive”.

For the compound `CC(C)Nc1nc(-c2ccccc2)nnc1-c1ccccc1`, the Potency result was “inactive”.

As to `CCCSc1nnc2c(n1)OC(c1sccc1C)Nc1ccccc1-2` (stereo not given), the Potency was 14.1 µM (active).

`COc1ccc(OC)c(-c2csc(N3CCC(c4ccccc4)CC3)n2)c1`: the Potency entry is “inactive”.

In the case of `Cc1ccc(-c2csc(NC(=O)C3CCN(S(=O)(=O)c4cccs4)CC3)n2)cc1`, the Potency is 8.91 µM (active).
